The other results are listed elsewhere or left out. Inconclusive results are not listed. Calls of active or inactive are those of the source. Calls follow the shape of the dose curve; as a rule, active = well fitted inhibition curve with a large enough effect; inconclusive = small, poorly fitted or top-dose-only effect; inactive = flat fitted curve, though single readings scatter.
assay: qHTS Assay for Compounds Blocking the Interaction Between CBF-beta and RUNX1 for the Treatment of Acute Myeloid Leukemia: ME-1 cellular proliferation; conditions: ME-1 cell proliferation, ATP luminescence, 48 h; series mostly up to 56.1 µM
From the text: NIH Chemical Genomics Center [NCGC]
NIH Molecular Libraries Probe Production centers Network [MLPCN]
Assay Submitter (PI): Paul Liu
Core Binding Factor (CBF) abnormalities are associated with 20-25% of all acute myeloid leukemias (AML), of which 5-10% are further sub classified as acute myelomonocytic leukemia with eosinophilia, also known as M4Eo in the FAB classification scheme. This subtype of leukemia is usually associated with chromosome 16 inversion (p13:q22). Chromosome 16 inversion results in formation of the fusion oncogene CBFB-MYH11, which encodes the fusion protein CBF-beta-SMMHC.
It has been hypothesized that the interference of CBF-beta and RUNX1 binding could have therapeutic implications for patients with CBF mediated leukemias. We developed a CBF-beta and RUNX1 binding assay in AlphaScreenTM format and optimized it for high throughput screening to search for inhibitors. The goal of this project is to screen MLPCN's compound collection (MLSMR) for identifying the inhibitors of the interaction between CBF-beta and RUNX1 proteins as research probes. If these probes work well in the animal models, the ultimate goal of this project is to development a new drug treatment for this disease.
The present assay assesses compounds ability to slow cellular proliferation in a CBFb dependent cell line, ME-1.
2uL/well media was dispensed per well into 1536-well white solid-bottom plates using Multidrop Combi dispenser. Subsequently, 23 nL/well compound solutions or DMSO controls were dispensed to the assay plates via a pintool workstation. The cells were grown in T225 flasks to 70% confluence under a standard cell culture condition (ATCC), detached with 0.25% Trypsin/EDTA, and seeded at 250 cells/well in 5uL medium (Dulbecco's Modified Eagle Medium, 10% fetal bovine serum, 1x penicillin/streptomycin).

outcome, inactive:
CC(C)C(N)C(=O)OCCOCn1cnc2c(=O)[nH]c(N)nc21 (stereo not given)
N#Cc1ccc(C(c2ccc(C#N)cc2)n2cncn2)cc1
O=C(OCC1O[C@@H](OC(=O)c2cc(O)c(O)c(O)c2)[C@@H](OC(=O)c2cc(O)c(O)c(O)c2)[C@@H](OC(=O)c2cc(O)c(O)c(O)c2)[C@@H]1OC(=O)c1cc(O)c(O)c(O)c1)c1cc(O)c(O)c(O)c1 (stereo not given in full)
COc1cc(C(=S)NCc2ccccc2)cc(Br)c1O
CC[N+](C)(CC)CCC[n+]1c(-c2ccccc2)c2cc(N)ccc2c2ccc(N)cc21

Source: PubChem BioAssay AID504370 (National Center for Advancing Translational Sciences (NCATS), 2011)
